Experimental data taken from the supplement of paper PMC6555819.

Tests used:
Assay in all cases: PBM binding z-score (relative to random genomic background probes); higher = stronger binding; sequences stand for … in GC…GCGATTGACAGCGTAGAATGAAGG
[1] = test system: FXR:RXRa (NR concentration 270 nM, RXRa partner concentration 90 nM)
Procedure, shortened: (§1)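 Binding z-scores take random background probes as their reference. They come from custom Agilent 4×180K protein-binding microarrays incubated 1 h with ligand-free nuclear receptor dimers, with antibodies against each partner (one per run) detecting binding. Scanned fluorescence was regression-normalized.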

[2] = test system: LXRa:RXRa (NR concentration 270 nM, RXRa partner concentration 90 nM)
Procedure, shortened: as §1

[3] = test system: LXRa homodimer (NR concentration 270 nM)
Procedure, shortened: as §1

[4] = test system: LXRb:RXRa (NR concentration 270 nM, RXRa partner concentration 90 nM)
Procedure, shortened: as §1

[5] = test system: LXRb homodimer (NR concentration 270 nM)
Procedure, shortened: as §1

[6] = test system: PPARa:RXRa (NR concentration 270 nM, RXRa partner concentration 90 nM)
Procedure, shortened: as §1

[7] = test system: PPARg:RXRa (NR concentration 180 nM, RXRa partner concentration 90 nM)
Procedure, shortened: as §1

[8] = test system: PPARg:RXRa 270nM:90nM, anti-RXR (NR concentration 270 nM, RXRa partner concentration 90 nM)
Procedure, shortened: as §1

[9] = test system: PPARg:RXRa 30nM:10nM, anti-RXR (NR concentration 30 nM, RXRa partner concentration 10 nM)
Procedure, shortened: as §1

[10] = test system: PPARg:RXRa 90nM:30nM, anti-RXR (NR concentration 90 nM, RXRa partner concentration 30 nM)
Procedure, shortened: as §1

[11] = test system: PPARg:RXRa DBDmut IVT, anti-RXR (DBD mutation: RXRa K156A/R161A, NR concentration 270 nM, RXRa partner concentration 90 nM)
Procedure, shortened: as §1

[12] = test system: PPARg:RXRa IVT, anti-PPARg (NR concentration 270 nM, RXRa partner concentration 90 nM)
Procedure, shortened: as §1

[13] = test system: PPARg DBDmut:RXRa IVT, anti-PPARg (DBD mutation: PPARg1 K132A/R137A, NR concentration 270 nM, RXRa partner concentration 90 nM)
Procedure, shortened: as §1

[14] = test system: PPARg DBDmut IVT, anti-PPARg (DBD mutation: PPARg1 K132A/R137A, NR concentration 270 nM)
Procedure, shortened: as §1

[15] = test system: PPARg homodimer (NR concentration 180 nM)
Procedure, shortened: as §1

[16] = test system: PXR:RXRa (NR concentration 270 nM, RXRa partner concentration 90 nM)
Procedure, shortened: as §1

[17] = test system: PXR homodimer (NR concentration 270 nM)
Procedure, shortened: as §1

[18] = test system: RARa:RXR (NR concentration 270 nM, RXRa partner concentration 90 nM)
Procedure, shortened: as §1

[19] = test system: RARa homodimer (NR concentration 270 nM)
Procedure, shortened: as §1

[20] = test system: RARb:RXRa (NR concentration 270 nM, RXRa partner concentration 90 nM)
Procedure, shortened: as §1

Sequence	PBM binding z-score [1]	PBM binding z-score [2]	PBM binding z-score [3]	PBM binding z-score [4]	PBM binding z-score [5]	PBM binding z-score [6]	PBM binding z-score [7]	PBM binding z-score [8]	PBM binding z-score [9]	PBM binding z-score [10]	PBM binding z-score [11]	PBM binding z-score [12]	PBM binding z-score [13]	PBM binding z-score [14]	PBM binding z-score [15]	PBM binding z-score [16]	PBM binding z-score [17]	PBM binding z-score [18]	PBM binding z-score [19]	PBM binding z-score [20]
ATCACTAGGTAAAGATAGTTCAGTGAATGCAAAT	0.213	3.82	0.581	0.654	0.171	0.991	1.13	0.685	0.585	0.404	3.21	2.54	1.22	1.14	0.795	1.02	0.598	0.654	1.19	0.635
CATACAGGGTCAGCTAGGCCATAGTAGGGACGGC	4.59	3.07	-0.118	2.31	0.267	4.32	3.69	2.95	1.21	1.9	0.879	2.3	0.763	0.466	1.7	2.69	0.334	3.47	0.85	4.01
TCCAGTTGGTCACGGAGGTCACACACGACGGGTA	3.34	3.57	2.25	3.33	0.101	3.95	3.15	3.83	2.94	3.43	2.14	3.9	0.387	0.563	2.63	4.5	1.2	4.33	0.942	4
ACTATTAGTTGACTTAAGGCAACCGATACGACGC	0.413	0.299	0.175	0.537	1.03	0.139	0.967	0.607	0.511	0.394	0.219	0.392	0.915	1.11	0.0202	0.21	-0.0343	1.43	0.466	0.296
ATCTCTGGGTAAAAGTTCAGTGAATCCCGAGGAT	0.844	1.38	1.37	1.04	1.4	4.12	7.38	7.77	6.93	9.04	1.87	3.69	1.17	1.44	1.47	2.03	1.5	1.97	0.896	2.59
CTCGAAAGCTCGTGCTCAGGTGAGTATACCAAAC	-0.575	-0.866	-0.669	-0.84	-0.65	-0.803	-0.599	-0.812	-0.841	-0.913	-0.844	-0.272	-1.04	-0.415	-0.882	-0.746	-0.669	-0.62	-1.18	-1.07
TCATATAGGTAAATGCTAGGAGAAAGTCCGATCT	0.665	0.615	0.0582	0.346	0.0208	0.892	0.807	2.25	3.95	3.15	3.74	1.59	1.52	1.09	0.813	0.458	0.215	0.385	0.843	0.136
CGAACTAGGTCAGAACAGGACAGGGAAGGATGAT	1.5	1.01	0.0984	0.515	-0.138	3.4	5.45	4.61	1.99	3.65	7.1	7.39	2	3.12	1.1	0.778	0.31	2.03	0.307	3.02
ATCTCTAGGTAATGTTCAGTGAAAGATCGATAGA	0.347	0.554	0.048	0.107	1.09	0.239	0.489	0.323	0.558	0.276	2.57	1.63	1.27	1.25	0.598	0.381	0.219	0.543	0.802	0.148
TCTTGTAGATCAGCAGGTCAAGAAAGCTGGCCAA	1.17	1.55	0.209	1.59	-0.222	2.5	0.457	2.37	2.48	2.59	1.57	1.61	-0.677	-0.699	0.129	1.6	-0.4	2.18	-0.58	2.01
AATACAGGGTCATCGTAGGCCAGACTACGCACAG	7.17	6.52	2.16	5.02	1.46	6.05	6.77	6.04	2.96	4.83	2.63	4.16	1.31	1.03	2.16	4.73	0.736	4.7	0.914	4.5
TCATATAGGTAAGAGGTGAAAGTCGGTGTGGTAA	1.83	1.71	0.368	1.64	-0.0245	4.31	7.08	7.24	6.37	7.94	4.67	4.43	1.44	0.671	1.73	1.31	0.509	2	1.54	1.44
TCTTGTAGATCAGCAGGTTACGAAAGCTGGCCAA	0.0711	-0.119	-0.159	0.185	-0.369	0.613	-0.304	1.48	2.34	1.87	1.6	0.645	-0.743	-0.301	-0.303	-0.0656	-0.456	0.298	-0.436	0.143
CGTCCAAGGTAATAGGAGGTCAGTGAAGACAGAT	1.29	5.47	3.58	2.99	-0.518	2.14	0.506	0.791	-0.301	0.264	0.553	1.63	0.188	-0.16	1.61	2.8	0.938	2.15	1.12	2.23
TAGCCTAGGTCATTCAAGGGCCAGTATAGAAAGC	4.72	3.99	0.681	2.5	0.527	3.79	1.97	2.25	0.523	1.88	1.4	2.93	0.0741	0.0632	1.31	2.5	0.325	2.93	0.561	3.9
ATCGAAAGGTCGAAGAGGTGAGTATACACCGTTT	4.26	3.51	-0.1	2.49	0.443	4.09	2.38	2.8	0.698	2.03	-0.0174	1.75	0.444	0.332	1.01	2.82	0.5	3.46	0.27	3.62
CCTACTGGGCCAAAAAGGACATTGATGCCGATAA	-0.363	-0.495	-0.28	-0.539	-0.727	-0.00322	1.04	1.6	0.0632	1.17	3.5	2.63	-0.447	0.0111	0.363	-0.396	0.177	-0.191	0.526	0.68
GATACAGGGTCAGCTAGGGGCCAGAGTATGGAAA	5.14	2.64	-0.494	2.7	-0.084	4.79	3.88	3.46	0.617	1.94	1.75	2.41	-0.163	-0.667	3.15	2.94	-0.0214	4.97	0.262	4.22
CCTAGTTGGTCAAGGTCACACAGGCTATAGGTAC	4.41	4.07	1.88	3.56	0.583	4.31	3.32	3.88	1.62	2.62	2.08	3.64	0.89	0.538	3.81	4.67	3.92	4.96	2.03	4.34
TAGCCTAGGTCTTGGGCCAGTATACCACGCGAAC	-0.302	-0.359	-0.58	-0.334	-0.384	-0.242	0.0651	-0.286	-0.619	-0.51	-0.718	-0.4	-0.0485	-0.703	-0.0751	-0.448	-0.379	-0.298	-0.982	0.162
CGTCAAAATTCAAGGTAACGTAACAGAAAGCAGC	0.068	-0.273	0.242	0.13	0.187	0.331	0.678	0.108	0.0221	0.028	0.000306	0.704	0.815	0.761	0.474	-0.0296	0.268	0.363	0.932	0.208
CCTCGGAGGACAGAATGTCAGAGCTGTCCGCTTT	-0.31	-0.467	-0.713	-1.01	-0.428	-0.27	-0.416	-0.901	-0.655	-1.09	-0.17	-1.04	-1.38	-1.68	0.0941	-0.762	-0.458	-0.687	-0.242	0.241
CGTCAAAGTTCAACTAAGGTGACGTAAAGCACGC	7.03	6.44	4.17	4.04	2.05	5.05	5.01	5.86	2.52	4.48	0.538	2.53	-0.0247	0.457	4.07	5.89	4.65	4.4	1.76	5.17
CTCGAAAGGTCGCGCTCAGGTGAGTATACCAAAC	5.56	4.34	0.0163	3.5	0.0326	5.16	3.37	4.57	1.32	2.97	1.22	2.52	1.3	0.149	2.13	3.65	-0.145	4.74	-0.225	4.46
CCTCGGAGGACAACAGGACGTCAGAGCTGCCAGA	0.0455	-0.556	-0.533	-0.881	-0.769	-0.616	0.187	-1.2	-0.952	-1.19	-0.431	-0.589	-0.661	-1.48	-0.0308	-0.587	-0.482	-0.32	-0.489	0.92
TCTGCTAGGTCAACGATGGTCAGATAATCTGCTA	3.65	2.85	0.0239	1.94	0.0958	3.3	2.82	3.22	2.1	2.55	4.35	4.34	-0.0109	0.256	1.82	2.15	-0.779	2.44	-0.13	4.26
TGAATGAGGTTATAATATCAGGGAACGTTGCAAA	1.4	1.31	0.0955	1.38	0.0343	2.68	1.29	1.62	0.724	1.25	0.771	1.75	1.25	0.939	0.756	1.08	0.111	1.59	0.0682	1.08
TAGACTAGGTCATGCGGGCCAGTATAGTGTCGGC	3.22	2.34	0.304	1.15	0.173	3.96	5.48	4.65	2.34	3.95	5.86	6.59	1.88	2.4	0.793	1.06	-0.131	1.67	-0.228	3.55
